Source: PubChem BioAssay AID720595 (Broad Institute, 2013)
Results with a measured potency or affinity are listed apart. Values without a mark were called inactive. The source made the active and inactive calls.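 Rule for the calls: active = every repeat test gives a fitted half-maximal cytotoxic concentration no higher than twice the top valid dose; inconclusive = repeats disagree, or a flat partial loss or poor fit; inactive = the rest, including signal rising instead.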

experiment: HEK293T cell cytotoxicity, dose response, cytotoxicity control, CellTiter-Glo luminescence, dry powder, set 2 (AID 720595); details: HEK293T viability, ATP luminescence, 72 h; series mostly up to 26 µM; activity change, negative = cytotoxicity: at the top concentration

Row | Compound | activity change, negative = cytotoxicity [%] | outcome
1 | O=C(Nc1nnc(C2=COCCO2)o1)c1ccc(S(=O)(=O)N2CCCCC2)cc1 | -13.1 | –
2 | CC(C)Cc1nnc(NC(=O)c2cccc(S(=O)(=O)N3CCOCC3)c2)s1 | -10.6 | –
3 | Cc1c(C(=O)N(C)C)sc2nc(-c3ccccn3)[nH]c(=O)c12 | -16.1 | –
4 | Cc1ccc(C(=O)Nc2nc(-c3ccccc3)cs2)o1 | -2.19 | –
5 | COC(=O)c1ccc(NC(=O)CSc2ccc(-c3ccccn3)nn2)cc1 | -7.07 | –
6 | CC1CCN(S(=O)(=O)c2ccc(C(=O)Nc3nnc(-c4cccs4)o3)cc2)CC1 | -32.3 | –
7 | Cc1ccc(C(=O)Nc2nc(-c3ccccn3)cs2)cc1S(=O)(=O)N1CCOCC1 | 3.37 | –
8 | O=C(Nc1nc(-c2ccncc2)cs1)c1ccco1 | 5.54 | –
9 | Nc1nc(-c2ccccn2)nc(N)c1Cc1ccc(Cl)cc1Cl | -26.5 | –
10 | Cc1cccc(NC(=O)CSc2ccc(-c3ccccn3)nn2)c1C | -22 | –
11 | Cc1nnc(NC(=O)c2ccc(S(=O)(=O)N3CCCCC3)cc2)o1 | 3.22 | –
12 | FC(F)(F)c1cc(-c2nn[nH]n2)cc(C(F)(F)F)c1 | 16.9 | –
13 | O=C(CSc1ccc(-c2ccccn2)nn1)N1CCCC1 | 6.61 | –
14 | CC1CCN(S(=O)(=O)c2ccc(C(=O)Nc3nnc(-c4ccno4)o3)cc2)CC1 | 8.24 | –
15 | O=C(Nc1nc(-c2ccncc2)cs1)c1cccc(S(=O)(=O)N2CCOCC2)c1 | -2.67 | –
16 | O=C(CSc1ccc(-c2ccccn2)nn1)NC1CCCCC1 | -7.59 | –
17 | CC1CCN(S(=O)(=O)c2ccc(C(=O)Nc3nnc(C4CC4)o3)cc2)CC1 | -30.8 | –
18 | Cc1ccc(S(=O)(=O)CCc2nnc(NC(=O)c3ccccc3)s2)cc1 | 3.04 | –
19 | O=C(CSc1ccc(-c2ccccn2)nn1)Nc1nccs1 | -2.19 | –
20 | CC1CCN(S(=O)(=O)c2ccc(C(=O)Nc3nnc(-c4ccccn4)o3)cc2)CC1 | 0.61 | –
21 | CC1CC(C)CN(S(=O)(=O)c2ccc(C(=O)Nc3nnc(C4=COCCO4)o3)cc2)C1 (centres undefined) | 10.9 | –
22 | COc1ccc(-c2nnc(NC(=O)c3ccc(S(=O)(=O)N4CCC(C)CC4)cc3)o2)cc1 | 0.53 | –
23 | c1ccc(-c2nc(-c3ccncc3)n[nH]2)nc1 | – | inactive
24 | O=C(Nc1nc(-c2ccccn2)cs1)c1ccc(S(=O)(=O)N2CCOCC2)cc1 | 13.6 | –
